Drawing on PubChem BioAssay (Tox21), this text covers outcome and fluorescence, % of Rose Bengal for 21 molecules.

The source made the active and inactive calls. The call rests on the fitted dose curve; in most records, active means well fitted curve in the direction sought with a large enough effect in the repeat runs; inconclusive means weak or mixed curves; inactive means flat fitted curve, though single readings scatter.
On the % scale 0 is the no-effect control and ±100 the full control effect.

The assay can be described thus: qHTS assay to test for compound auto fluorescence at 590 nm (red) in HepG2 cell free culture (AID 720684). As to conditions: cell-free medium autofluorescence, red 540/590 nm; series mostly up to 91.3 µM. Summed up: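 Ex 540 / Em 590 nm read of compound in cell-free MEM (10% FBS). Rose Bengal sodium reference.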
As for `CC(C)COC(=O)COc1ccc(Cl)cc1Cl`, the call was inactive.

On to `O=c1[nH]c(=O)c2[nH]c(=O)[nH]c2[nH]1`, for which the result was inactive.

As for `NS(=O)(=O)c1cc2c(cc1Cl)NC(C(Cl)Cl)NS2(=O)=O` (stereo unspecified), the fluorescence, % of Rose Bengal was -0.224% [at 18.6 µM] (inactive).

Turning to `SCCSCCS`, the call was inactive.

In the case of `Cc1cc(C)cc([N+](=O)[O-])c1`, the call was inactive.

With `CCCCOC(=O)C(C)OC(=O)CCC` (stereo unspecified), the result was inactive.

With `CC1=NN(c2ccc(S(=O)(=O)O)cc2)C(=O)C1N=Nc1ccccc1` (stereo unspecified), the call was inactive.

As for `O=C(O)c1ccccc1C(=O)Nc1ccc(S(=O)(=O)Nc2nccs2)cc1`, the result was inactive.

As for `FC(F)(F)/C(=N\OCC1OCCO1)c1ccc(Cl)cc1`, the call was inactive.

For the molecule `Nc1ccc(/C=C/c2ccc(N)cc2S(=O)(=O)O)c(S(=O)(=O)O)c1`, the result was inactive.

With `CCOC(=O)CC#N`, the result was inactive.

`COc1cc(C=O)ccc1OC(=O)C(C)C`: the result was inactive.

As for `CCCOC(=O)CCCCC(=O)OCCC`, the outcome was inactive.

As to `OC(CCN1CCCCC1)(c1ccccc1)c1ccccc1`, the call was inactive.

Turning to `C[C@H]1O[C@H](O[C@H]2[C@H](O)[C@@H](O)[C@@H](O[C@H]3[C@H](O)[C@@H](O)[C@H](O)O[C@@H]3CO)O[C@@H]2CO)[C@H](O)[C@@H](O)[C@@H]1N[C@H]1C=C(CO)[C@@H](O)[C@H](O)[C@H]1O`, the molecule was called inactive.

As to `O=S(=O)(O)CCO`, the molecule was called inactive.

For `NCCc1ccn[nH]1`, the fluorescence, % of Rose Bengal is 0.001% [at 18.6 µM] (inactive).

Take `CCCCC(CC)C(=O)OC(C)C` (stereo unspecified): the outcome was inactive.

As for `CCC(=O)c1ccc(O)cc1`, the outcome was inactive.

Consider `CCCCCCCCC(=O)OCC`, for which the result was inactive.

For the molecule `COc1cc2c3cc1Oc1cc(ccc1O)C[C@@H]1c4c(cc(OC)c(O)c4Oc4ccc(cc4)C[C@@H]3N(C)CC2)CC[N+]1(C)C`, the call was inactive.
